The text below walks through data of PubChem BioAssay (NCATS).

Inconclusive results are not listed. The source made the active and inactive calls. The call rests on the fitted dose curve; in most records, active means well fitted inhibition curve with a large enough effect; inconclusive means small, poorly fitted or top-dose-only effect; inactive means flat fitted curve, though single readings scatter.

Experiment in all cases: qHTS profiling for inhibitors of Plasmodium falciparum proliferation (AID 504749); further: nearly all actives have a fitted effect of over 60% in size
Holding throughout (settings): P. falciparum in erythrocytes, SYBR Green DNA, 72 h; series mostly up to 28.7 µM
(In qHTS, concentration-response curves come from the screen itself.)

The test system of one assay is CP269. A digest of the protocol:
(§1)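 SYBR Green fluorescence of parasite DNA, read after lysis and overnight dark incubation, measured growth over 72 h in erythrocyte culture at 0.3% parasitemia and 2.5% hematocrit. Data normalised to DMSO and 0.29 uM artemisinin, with plate-drift correction.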

The next assay deals with CP286. Put shortly: as §1
Another assay relates to CP291. Put shortly: as §1
The test system of another assay is CP297. A digest of the protocol:
as §1

The next assay relates to CP305. Put shortly:
as §1

In a further assay the test system is CP315. A digest of the protocol: as §1
The next assay relates to CP325. Put shortly:
as §1

The subject of the next assay is CP329. A digest of the protocol:
as §1

For another assay, the system named is CP335. Put shortly: as §1
A further assay has as its system DFO2036. A digest of the protocol: as §1
The test system of a further assay is DIV14. A digest of the protocol: as §1
For the next assay, the system named is DIV17. Put shortly:
as §1

Another assay has as its system DIV30. A digest of the protocol: as §1
The subject of the next assay is Dd2. A digest of the protocol:
as §1

The subject of another assay is ECU. Put shortly:
as §1

The test system of the next assay is FAB9. Put shortly:
as §1

Another assay concerns GB4. Put shortly:
as §1

The next assay relates to HB3. Put shortly:
as §1

For a further assay, the system named is ICS. Put shortly: as §1
The subject of another assay is JCK. A digest of the protocol: as §1
Potency means the concentration at half of the fitted maximal effect.

In the case of `COc1ncnc(NS(=O)(=O)c2ccc(N)cc2)c1OC`, the Potency result in the assay on CP269, in the assay with CP286, with CP291, with CP297, in the assay with CP305 and with CP315 was “inactive” in each case. In addition, the Potency entry in the assay on CP325, in the assay on CP329, in the assay on CP335, in the assay with DFO2036, with DIV14 and in the assay on DIV17 was “inactive” throughout. Besides, the Potency entry in the assay on DIV30, with Dd2, in the assay with ECU, in the assay with FAB9, in the assay on GB4 and with HB3 was “inactive” in each case. The Potency result in the assay on ICS and in the assay on JCK was “inactive” throughout.
In the case of `Nc1ccc(S(=O)(=O)Nc2ccccn2)cc1`, the Potency entry in the assay with CP269, in the assay on CP286, in the assay with CP291, with CP297, in the assay with CP305 and in the assay on CP315 was “inactive” throughout. The Potency result in the assay on CP325, in the assay on CP329, in the assay with CP335, with DFO2036, with DIV14 and in the assay with DIV17 was “inactive” in each case. Moreover, the Potency result in the assay with DIV30, in the assay with Dd2, in the assay with ECU, in the assay with FAB9, in the assay on GB4 and with HB3 was “inactive” throughout. In addition, the Potency entry in the assay with ICS and with JCK was “inactive” throughout.
`CNC1CCCN(c2c(F)cc3c(=O)c(C(=O)O)cn(C4CC4)c3c2OC)C1` (stereo not drawn): the Potency entry in the assay on CP269, in the assay with CP286, in the assay on CP291, in the assay on CP297, in the assay with CP305 and with CP315 was “inactive” each time. Also, the Potency entry in the assay on CP325, in the assay with CP329, with CP335, in the assay on DFO2036, in the assay with DIV14 and in the assay on DIV17 was “inactive” in each case. Also, the Potency entry in the assay on DIV30, with Dd2, in the assay on ECU, in the assay with FAB9, with GB4 and with HB3 was “inactive” each time. The Potency entry with ICS and with JCK was “inactive” in each case.
For the compound `CCc1c2c(nc3ccc(OC(=O)N4CCC(N5CCCCC5)CC4)cc13)-c1cc3c(c(=O)n1C2)COC(=O)[C@]3(O)CC`, the Potency result in the assay with CP269, in the assay on CP286, in the assay with CP291, with CP297, in the assay on CP305 and in the assay on CP315 was “inactive” throughout. In addition, the Potency result in the assay with CP325, in the assay on CP329, in the assay with CP335, in the assay with DFO2036, in the assay on DIV14 and in the assay on DIV17 was “inactive” each time. The Potency entry in the assay with DIV30, with Dd2, with ECU, with FAB9, with GB4 and in the assay on HB3 was “inactive” throughout. Besides, the Potency entry with ICS and with JCK was “inactive” in each case.
As to `N=C(N)c1ccc(OCCCCCOc2ccc(C(=N)N)cc2)cc1`, the Potency in the assay on CP269 is 0.536 µM (active); in the assay with CP286 it was 1.12 µM (active); with CP291 it was 1.2 µM (active); in the assay with CP297, 0.601 µM (active); in the assay with CP305, 0.536 µM (active); in the assay on CP315 it was 1.35 µM (active). The Potency in the assay with CP325 was 1.07 µM (active); in the assay on CP329, 0.849 µM (active); in the assay on CP335 it was 1.35 µM (active); with DFO2036, 1 µM (active); in the assay on DIV14, 0.269 µM (active); in the assay on DIV17 it was 0.426 µM (active). Further, the Potency was 1.69 µM (active) in the assay on DIV30; 0.501 µM (active) in the assay on Dd2; 2 µM (active) in the assay on ECU; 0.794 µM (active) with FAB9; 0.338 µM (active) with GB4; 1.26 µM (active) in the assay on HB3. The results for the Potency with ICS and in the assay with JCK were 1 µM (active) and 2.51 µM (active), respectively.
Regarding `COc1ccc(-c2ccc3cc(C(=O)O)ccc3c2)cc1C12CC3CC(CC(C3)C1)C2`, the Potency entry in the assay with CP269, in the assay with CP286, in the assay with CP291, in the assay on CP297, with CP305 and in the assay on CP315 was “inactive” in each case. The Potency entry in the assay with CP325, with CP329, in the assay with CP335, with DFO2036, in the assay with DIV14 and with DIV17 was “inactive” each time. Further, the Potency result with DIV30, in the assay on Dd2, in the assay with ECU, in the assay on FAB9, with GB4 and with HB3 was “inactive” throughout. Moreover, in the assay on JCK, the Potency result was “inactive”.
Regarding `NC(=O)c1cccnc1`, the Potency entry with CP269, in the assay with CP286, with CP291, in the assay with CP297, in the assay with CP305 and in the assay with CP315 was “inactive” throughout. In addition, the Potency result with CP325, in the assay on CP329, with CP335, in the assay with DFO2036, in the assay on DIV17 and with DIV30 was “inactive” each time. The Potency entry with Dd2, with ECU, with FAB9, in the assay with GB4, in the assay with HB3 and in the assay with ICS was “inactive” throughout. Moreover, in the assay on JCK, the Potency result is “inactive”.
Take `CCOC(=O)[C@H](CCc1ccccc1)N[C@H]1CS[C@H](c2cccs2)CN(CC(=O)O)C1=O`: the Potency entry in the assay on CP269, in the assay on CP286, with CP291, in the assay with CP297, in the assay on CP305 and with CP315 was “inactive” in each case. Also, the Potency entry in the assay with CP325, in the assay on CP329, in the assay on CP335, with DFO2036, in the assay with DIV17 and in the assay on DIV30 was “inactive” each time. Moreover, the Potency result in the assay on Dd2, in the assay on FAB9, with HB3 and with JCK was “inactive” throughout.
Take `S=P(N1CC1)(N1CC1)N1CC1`: the Potency result in the assay with CP269, in the assay on CP286, in the assay on CP291, in the assay on CP297, with CP305 and in the assay on CP315 was “inactive” in each case. The Potency entry in the assay on CP325, in the assay with CP329, with CP335, in the assay with DFO2036, in the assay on DIV14 and with DIV17 was “inactive” throughout. For the same compound, the Potency entry with Dd2, in the assay on ECU, in the assay on FAB9, in the assay with GB4, in the assay on HB3 and with ICS was “inactive” in each case. Also, in the assay on JCK, the Potency result is “inactive”.
`CCOCC(O)COc1ccc(NC(=O)CC[S+](C)C)cc1` (stereo not drawn): the Potency entry in the assay on CP269, in the assay on CP286, in the assay on CP291, with CP297, in the assay on CP305 and with CP315 was “inactive” each time. Also, the Potency entry in the assay on CP325, in the assay on CP329, in the assay on CP335, with DFO2036, in the assay with DIV14 and in the assay with DIV17 was “inactive” in each case. Moreover, the Potency result in the assay with DIV30, with Dd2, with ECU, with FAB9, with GB4 and in the assay on HB3 was “inactive” throughout. The Potency result in the assay with JCK was “inactive”.
`CCOC(=O)c1ccc(OC(=O)CCCCCN=C(N)N)cc1`: the Potency result in the assay with CP269, with CP286, with CP291, in the assay on CP297, in the assay with CP305 and in the assay on CP315 was “inactive” throughout. In addition, the Potency result in the assay with CP325, in the assay with CP329, with DFO2036, in the assay on DIV30, with Dd2 and with FAB9 was “inactive” each time. Moreover, the Potency result in the assay with JCK is “inactive”. For the same compound, the Potency in the assay on DIV17 is 4.55 µM (active); with HB3 it was 4.47 µM (active); in the assay on ICS, 2 µM (active).
For `CCN(C)C(=O)Oc1cccc([C@H](C)N(C)C)c1`, the Potency result in the assay on CP269, with CP286, in the assay with CP291, in the assay with CP297, in the assay with CP305 and in the assay with CP315 was “inactive” each time. For the same compound, the Potency entry in the assay on CP325, with CP329, with CP335, with DFO2036, with DIV14 and in the assay with DIV17 was “inactive” in each case. Moreover, the Potency result in the assay on DIV30, in the assay on Dd2, in the assay on ECU, in the assay with FAB9, in the assay with GB4 and in the assay with HB3 was “inactive” in each case. Besides, the Potency result in the assay on ICS and in the assay with JCK was “inactive” in each case.
